Among the data in PubChem BioAssay (NCI) are growth values, retold here.

Some test systems named below: K-562 leukemia; MALME-3M melanoma; MDA-MB-231 breast; RXF 393 renal; SF-295 CNS; SF-539 CNS; UACC-257 melanoma; M14 melanoma; HCT-15 colon; HT29 colon; SNB-75 CNS; SNB-19 CNS; U251 CNS; SK-MEL-5 melanoma; UACC-62 melanoma; SK-MEL-28 melanoma; SK-MEL-2 melanoma; SF-268 CNS; PC-3 prostate; LOX IMVI melanoma.
What all share (experiment): NCI-60 one-dose screen, 48 h (100 = growth as untreated, 0 = no growth, -100 = all killed)
Common to all, as to settings: 10 µM unless noted

This is part of a sample that, as a whole, favours compounds with a hit. Of some 83,000 tested, about 20% had one in any assay.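 Treatment: one concentration, 48 hours, 96-well format. Scoring: percent growth, with anything below 10 considered active.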 Values without a mark were called inactive. The source made the active and inactive calls.

Turning to `O=Nc1ccc(O)c(=O)cc1`, the growth in the assay with K-562 leukemia was 9.11% (active); in the assay on MALME-3M melanoma, -4.09% (active); with MDA-MB-231 breast it was 41.6%; in the assay on RXF 393 renal, -42.1% (active); with SF-295 CNS, 125%; with SF-539 CNS, 47.8%. Further, the growth with UACC-257 melanoma is 37.4%; with M14 melanoma, 30.4%; in the assay on HCT-15 colon, 10.2%; in the assay with HT29 colon, 4.07% (active); with SNB-75 CNS it was 63.3%; with SNB-19 CNS, 102%. Moreover, the growth in the assay with U251 CNS is 14.6%; in the assay with SK-MEL-5 melanoma, 79.8%; in the assay on UACC-62 melanoma, 34.9%; in the assay with SK-MEL-28 melanoma, 55.9%; in the assay with SK-MEL-2 melanoma, 71.4%.
Turning to `Cc1c(C(N)=O)sc2nc(SCC(=O)Nc3ccc(Cl)cc3)n(-c3ccccc3)c(=O)c12`, the growth with K-562 leukemia is 84.2%; with MALME-3M melanoma, 159%; in the assay on MDA-MB-231 breast, 93.1%; in the assay on RXF 393 renal it was 95.8%; in the assay with SF-268 CNS, 101%; in the assay on SF-539 CNS, 110%. Further, the growth in the assay on UACC-257 melanoma is 104%; in the assay on M14 melanoma it was 104%; in the assay with HCT-15 colon, 121%; with HT29 colon it was 87.9%; in the assay on SNB-19 CNS, 101%; in the assay on U251 CNS, 98.4%. Further, the growth was 73% with PC-3 prostate; 110% in the assay with SK-MEL-5 melanoma; 96.8% in the assay with UACC-62 melanoma; 98.1% in the assay on LOX IMVI melanoma; 181% in the assay with SK-MEL-28 melanoma; -16.1% (active) in the assay with SK-MEL-2 melanoma.
As to `O=C(Nc1cccc(C(F)(F)F)c1)Nc1ccc(OCc2nnc(-c3ccc(Cl)cc3)o2)c(F)c1`, the growth in the assay on K-562 leukemia was 61%; in the assay with MALME-3M melanoma it was 55.7%; in the assay on MDA-MB-231 breast it was 58.8%; in the assay with RXF 393 renal, 58.2%; in the assay on SF-268 CNS it was 83.3%; in the assay with SF-539 CNS, 82.2%. The growth with UACC-257 melanoma is 62.8%; in the assay on M14 melanoma it was 73.5%; with HT29 colon, 60.2%; in the assay on SNB-75 CNS it was 39.4%; in the assay on SNB-19 CNS it was 69.9%; in the assay on U251 CNS, 52.7%. In addition, the growth is 45.9% in the assay on PC-3 prostate; 77.5% with SK-MEL-5 melanoma; 68.8% in the assay on UACC-62 melanoma; 73.5% in the assay on SK-MEL-28 melanoma; 78.7% in the assay with SK-MEL-2 melanoma.
Take `COc1cc(/C=C/c2nnc(-c3cc(-c4ccccc4)n[nH]3)o2)cc(OC)c1OC`: the growth is 98.2% with K-562 leukemia; 98.3% in the assay on MALME-3M melanoma; 111% with MDA-MB-231 breast; 111% with RXF 393 renal; 105% with SF-295 CNS; 92.6% in the assay on SF-539 CNS. Moreover, the growth with UACC-257 melanoma was 105%; in the assay with M14 melanoma, 127%; with HCT-15 colon it was 102%; in the assay on HT29 colon, 96.8%; with SNB-75 CNS it was 67.4%; with SNB-19 CNS, 102%. Further, the growth with U251 CNS is 108%; in the assay with SK-MEL-5 melanoma, 84.5%; in the assay with UACC-62 melanoma it was 92.9%; in the assay with LOX IMVI melanoma it was 95.4%; with SK-MEL-28 melanoma it was 87.9%; in the assay with SK-MEL-2 melanoma, 89.7%.
`CCS(=O)(=O)OCCCl`: the growth was 122% in the assay on K-562 leukemia; 113% in the assay on MALME-3M melanoma; 118% in the assay on MDA-MB-231 breast; 107% with SF-268 CNS; 97.2% in the assay on SF-295 CNS; 94.9% in the assay with SF-539 CNS. Further, the growth is 72.1% with UACC-257 melanoma; 116% in the assay on M14 melanoma; 92.9% in the assay with HCT-15 colon; 104% in the assay on HT29 colon; 70% with SNB-75 CNS; 94.3% in the assay with SNB-19 CNS. Besides, the growth was 92.1% in the assay with U251 CNS; 97.6% with PC-3 prostate; 103% with SK-MEL-5 melanoma; 101% in the assay on UACC-62 melanoma; 98.5% in the assay on LOX IMVI melanoma; 120% in the assay on SK-MEL-28 melanoma. Besides, the growth in the assay on SK-MEL-2 melanoma was 83.7%.
On to `CC(=O)Oc1ccc(C2OC(c3ccc4ccccc4c3OC(C)=O)=NN2C(C)=O)c(OC(C)=O)c1` (stereo not drawn), for which the growth with K-562 leukemia is 4.1% (active); in the assay on MALME-3M melanoma, 8.98% (active); in the assay on MDA-MB-231 breast it was 39.9%; with RXF 393 renal it was 1.4% (active); in the assay on SF-268 CNS, 13.7%; in the assay with SF-539 CNS it was 13.9%. In addition, the growth in the assay with UACC-257 melanoma is -28.2% (active); with M14 melanoma, 3.34% (active); with HCT-15 colon, 34.1%; with HT29 colon, 27.2%; in the assay with SNB-19 CNS, 36.9%; with U251 CNS it was 13.2%. Further, the growth in the assay with PC-3 prostate is 24.5%; in the assay on SK-MEL-5 melanoma, -9.16% (active); in the assay on UACC-62 melanoma, -11.8% (active); in the assay on LOX IMVI melanoma, 4.67% (active); in the assay with SK-MEL-28 melanoma, 37.9%; in the assay with SK-MEL-2 melanoma, 13%.
For the molecule `COc1cccc(C2C(C#N)=C(N)Oc3cc(OC)ccc32)c1` (stereo not drawn), the growth in the assay with K-562 leukemia is -4.51% (active); in the assay with MALME-3M melanoma, 36.6%; in the assay on MDA-MB-231 breast, -15.4% (active); with RXF 393 renal, 26.9%; with SF-268 CNS, 18.3%; with SF-539 CNS, -13.3% (active). Moreover, the growth with UACC-257 melanoma is 59.2%; with M14 melanoma, 12.6%; in the assay on HCT-15 colon, 10.4%; with HT29 colon it was -21.2% (active); with SNB-19 CNS it was 44.1%; in the assay on U251 CNS, 3.36% (active). Further, the growth with PC-3 prostate is -2.64% (active); with SK-MEL-5 melanoma, -4.55% (active); with UACC-62 melanoma, 30.9%; with LOX IMVI melanoma, 13.2%; in the assay with SK-MEL-28 melanoma it was 56.2%; with SK-MEL-2 melanoma, 19.8%.
On to `O=[N+]([O-])c1cnc(Sc2ccncn2)c([N+](=O)[O-])c1`, for which the growth was -46.9% (active) with K-562 leukemia; -53% (active) in the assay with MALME-3M melanoma; 91.1% in the assay with MDA-MB-231 breast; 94.3% with RXF 393 renal; 101% with SF-268 CNS; 97.7% with SF-539 CNS. For the same molecule, the growth is -9.5% (active) in the assay on UACC-257 melanoma; 97.2% with M14 melanoma; 0.0905% (active) with HCT-15 colon; 76.5% with HT29 colon; 95.2% with SNB-75 CNS; 102% in the assay on SNB-19 CNS. Besides, the growth in the assay with U251 CNS is 100%; with PC-3 prostate, 96.3%; in the assay on SK-MEL-5 melanoma, 92%; in the assay on LOX IMVI melanoma it was 96.8%; in the assay with SK-MEL-28 melanoma, 98.3%; in the assay with SK-MEL-2 melanoma it was 110%.
